The nature of the experiment: Confirmatory qHTS for inhibitors of SARS-S pseudo-typed particle cell entry. A general note: Quantitative high-throughput screening tests each substance at several concentrations.

Records with an inconclusive call do not appear. Active and inactive are the calls of the source. The call rests on the fitted dose curve.

On to `COc1cccc2c1C(=O)c1c(O)c3c(c(O)c1C2=O)C[C@@](O)(C(=O)CO)CC3OC1CC(N2CCOC(OC)C2)C(O)C(C)O1` (stereo partly drawn), for which the Potency was 96.1 nM (active).

Regarding `Nc1nc(Cl)nc2c1ncn2C1CC(O)C(CO)O1` (stereo not drawn), the Potency is 12100 nM (active).

On to `CN(C)CCC=C1c2ccccc2C(C)(C)c2ccccc21`, for which the Potency was 10800 nM (active).

As to `COc1cccc2c1C(=O)c1c(O)c3c(c(O)c1C2=O)C[C@@](O)(C(=O)CO)C[C@@H]3O[C@H]1C[C@H](N)[C@H](OC2CCCCO2)[C@H](C)O1` (stereo partly drawn), the Potency is 7640 nM (active).

Turning to `O=c1ccc2ccccc2o1`, the Potency entry was “inactive”.

Take `CCCCCCCCCCCCCC[n+]1ccc(C)cc1`: the Potency is 3830 nM (active).

In the case of `O=C1CCc2ccc(OCCCCN3CCN(c4cccc(Cl)c4Cl)CC3)cc2N1`, the Potency is 19200 nM (active).

For the molecule `COc1cccc2c1C(=O)c1c(O)c3c(c(O)c1C2=O)C[C@@](O)(C(C)=O)C[C@@H]3O[C@H]1C[C@H](N)[C@H](O)[C@H](C)O1`, the Potency is 2150 nM (active).

Consider `CC[C@@]1(O)C(=O)OCc2c1cc1n(c2=O)Cc2cc3c([N+](=O)[O-])cccc3nc2-1`, for which the Potency is 124 nM (active).

For the molecule `C=CC(=O)Nc1cc(Nc2nccc(-c3cn(C)c4ccccc34)n2)c(OC)cc1N(C)CCN(C)C`, the Potency is 1520 nM (active).

As to `C[C@]12CC[C@H](O)C[C@H]1CCC1C2CC[C@]2(C)[C@@H](c3ccc(=O)oc3)C[C@H]3O[C@]132` (stereo partly drawn), the Potency is 5410 nM (active).

Turning to `Cc1nnc(C(=O)NC(C)(C)c2nc(C(=O)NCc3ccc(F)cc3)c(O)c(=O)n2C)o1`, the Potency is 10.8 nM (active).

For `O=C1c2c(O)ccc(O)c2C(=O)c2c(NCCNCCO)ccc(NCCNCCO)c21`, the Potency is 121 nM (active).

As to `CN1CCN(CCC=C2c3ccccc3Sc3ccc(S(=O)(=O)N(C)C)cc32)CC1`, the Potency was 6070 nM (active).

Turning to `COC(=O)C1=C(C)NC(C)=C(C(=O)OCC(C)C)C1c1ccccc1[N+](=O)[O-]` (stereo not drawn), the Potency is 19200 nM (active).

Regarding `CCn1cc(C(=O)O)c(=O)c2cc(F)c(N3CCNC(C)C3)c(F)c21` (stereo not drawn), the Potency entry is “inactive”.

Regarding `CCCCCCOC(=O)NC(=N)c1ccc(NCc2nc3cc(C(=O)N(CCC(=O)OCC)c4ccccn4)ccc3n2C)cc1`, the Potency entry is “inactive”.

With `Cc1oncc1C(=O)Nc1ccc(C(F)(F)F)cc1`, the Potency entry was “inactive”.

`Cc1ccc(NC(=O)c2ccc(CN3CCN(C)CC3)cc2)cc1Nc1nccc(-c2cccnc2)n1`: the Potency was 30400 nM (active).

As for `Nc1ccn([C@@H]2O[C@H](CO)[C@@H](O)C2(F)F)c(=O)n1`, the Potency was 192 nM (active).

For `CNC(=O)c1cc(Oc2ccc(NC(=O)Nc3ccc(Cl)c(C(F)(F)F)c3)c(F)c2)ccn1`, the Potency was 8570 nM (active).

Regarding `O=C(Nc1ccc([N+](=O)[O-])cc1Cl)c1cc(Cl)ccc1O`, the Potency was 541 nM (active).

As for `CN1CCCCC1CCN1c2ccccc2Sc2ccc(S(C)=O)cc21` (stereo not drawn), the Potency is 27100 nM (active).

On to `CCCCCCCCCCCC[n+]1ccc2ccccc2c1`, for which the Potency was 3830 nM (active).

For the molecule `CN1CCC(=C2c3ccccc3C=Cc3ccccc32)CC1`, the Potency is 27100 nM (active).

For the molecule `CCC(C)(C)C(=O)O[C@H]1C[C@@H](C)C=C2C=C[C@H](C)[C@H](CC[C@@H]3C[C@@H](O)CC(=O)O3)[C@H]21`, the Potency was 607 nM (active).

Turning to `CCN1CCN(Cc2ccc(Nc3ncc(F)c(-c4cc(F)c5nc(C)n(C(C)C)c5c4)n3)nc2)CC1`, the Potency is 961 nM (active).

With `O=c1c(C2CC(c3ccc(-c4ccc(Br)cc4)cc3)Cc3ccccc32)c(O)sc2ccccc12` (stereo not drawn), the Potency is 13600 nM (active).

Turning to `CC(C)(C)NC(=O)[C@H]1CC[C@H]2[C@@H]3CC[C@H]4NC(=O)C=C[C@]4(C)[C@H]3CC[C@]12C`, the Potency result is “inactive”.

As to `CC[C@@]1(O)C(=O)OCc2c1cc1n(c2=O)Cc2cc3c(CN(C)C)c(O)ccc3nc2-1`, the Potency is 764 nM (active).

On to `COc1ccc2cc1Oc1ccc(cc1)C[C@H]1c3c(cc4c(c3Oc3cc5c(cc3OC)CCN(C)[C@@H]5C2)OCO4)CCN1C`, for which the Potency is 2150 nM (active).

For the molecule `CC(C)C[C@H](NC(=O)[C@H](CCc1ccccc1)NC(=O)CN1CCOCC1)C(=O)N[C@@H](Cc1ccccc1)C(=O)N[C@@H](CC(C)C)C(=O)[C@@]1(C)CO1`, the Potency is 681 nM (active).

In the case of `C=C(C)[C@H]1Cc2c(ccc3c2O[C@@H]2COc4cc(OC)c(OC)cc4[C@@H]2C3=O)O1`, the Potency is 34.1 nM (active).

For the origin of these results see PubChem BioAssay AID1479148 (National Center for Advancing Translational Sciences (NCATS), 2020).
